Hit rate of the full screen: of about 300,000 compounds, about 22,000 (7.3%) were called active. Roughly 2% stayed inconclusive and do not appear here. The entries come from a sample that favours actives as a whole. A number with no mark means an inactive call. Rule as the data show it: active = activity score below about -60%; inconclusive = mostly about -28% to -61%; inactive = positive scores.
experiment: Activators working through SNCA 5'UTR binding (MLPCN) (AID 1814); conditions: alpha-synuclein 5'UTR reporter, activators screen; hits give low values; tested at 7.5 µM

| Compound | activity score |
| --- | --- |
| CCCCC(=O)Nc1ccc2c(c1)OCCO2 | -102% (active) |
| COc1cc(N=Cc2c(O)[nH]c3ccccc23)cc(OC)c1OC | 81% |
| CS(=O)(=O)N1CCc2cc(C(=O)Nc3ccccc3Br)ccc21 | -124% (active) |
| COc1cc(OC)cc(C(=O)NCC(=O)OCc2csc(-c3ccccc3)n2)c1 | -73.7% (active) |
| Cc1cc(OCc2cc(C(=O)NCc3cc(C(C)C)no3)no2)cc(C)c1Cl | -135% (active) |
| COCCn1c(=NC(=O)c2ccccc2[N+](=O)[O-])sc2cc(S(C)(=O)=O)ccc21 | -151% (active) |
| Cc1ccc(NC(=O)c2csc3c2CCCC3)cc1 | -158% (active) |
| COc1cccc(C(=O)Nc2ccc(NC(=O)c3ccco3)cn2)c1 | -135% (active) |
| COc1ccc(-c2cn3ccsc3n2)cc1 | -105% (active) |
| c1ccc(-n2ncc3c2ncn2c(C4CCCCC4)nnc32)cc1 | -128% (active) |
| CCc1cc2c(=O)c(-c3ccon3)c(N)oc2cc1OC | -160% (active) |
| CC(O)c1ccc(OCCN(C)c2ccccn2)cc1 (stereo unspecified) | -143% (active) |
| COc1ccccc1-c1nnc(SCC(=O)Nc2ccccc2)o1 | -187% (active) |
| COc1ccc(C(=S)Nc2ccccc2)cc1 | -134% (active) |
| Cc1nnc(NC(=O)/C=C/c2ccco2)s1 | -101% (active) |
| Cc1cccc(NC(=O)NC(=S)NC(=O)c2ccccc2)c1 | -62.7% (active) |
| COc1ccc2nc(Nc3nc(-c4ccncc4)cs3)sc2c1 | -122% (active) |
| COc1ccc(NCCc2ccccn2)cc1 | -134% (active) |
| CCC(NC(=O)c1cc(COc2ccc(F)c(F)c2)on1)c1ccncc1 (stereo unspecified) | -78.1% (active) |
| O=C(c1cc(-c2ccc(O)cc2)on1)N1CCCc2ccccc21 | -95.6% (active) |
| O=C(Nc1cccc(Cl)c1)OCc1ccccn1 | -131% (active) |
| CN1CCN(CCCNC(=O)c2ccc(/C=C3\Oc4ccccc4N(Cc4ccc(Cl)cc4)C3=O)cc2)CC1 | 96.5% |
| Cc1ccc(Cl)c(OCC(=O)N2CCc3ccccc3C2)c1 | -117% (active) |
| COc1ccc(-c2ccc3nnc(SCC(=O)Nc4ccc(NC(C)=O)cc4)n3n2)cc1 | -81.8% (active) |
| CCSc1nsc(NC(=O)Nc2cccc(C(C)=O)c2)n1 | -111% (active) |
| CC1CCN(c2ccc(-c3ccc(NC(=O)c4ccco4)cc3)nn2)CC1 | -144% (active) |
| Clc1cccc(Cl)c1Cn1nnc(-c2cccs2)n1 | -162% (active) |
| CCOC(=O)c1[nH]c2c(c1C)C(=O)CC(c1ccc(N(C)C)cc1)C2 (stereo unspecified) | -105% (active) |
| Cc1cc2c(C)nc(N/N=C/c3ccccc3)nc2o1 | -123% (active) |

— PubChem BioAssay AID1814 (Broad Institute, 2009)
